Test results as given in PubChem BioAssay AID1159580 (chemical genetic matrix, 2015).
Where “and” joins values, the source holds several entries; their conditions need not be identical. Equal values may be shown once. Screen size: about 5,500 compounds; about 2,000 (36%) were called active. Not shown: some 18% with an inconclusive outcome. Rule as the data show it: active = normalized growth mostly below about 0.91 (no sharp cut-off); inconclusive = no clear call, values can overlap the other calls; inactive = mostly above about 0.92. This is one part of the list.

Experiment: chemical genetic growth profiling, strain panel (AID 1159580);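 also: tested at 20 µM; growth read once vehicle control cultures reached saturation at 30 °C; 1 = growth at the plate median or of vehicle wells; lower values mean less growth of the strain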
Settings: S. cerevisiae deletion strains, growth OD

Measured: normalized growth

CC(N=C(NC#N)Nc1ccncc1)C(C)(C)C (configuration not stated)
inactive: locus YAL013W, strain DEP1, active compounds read low 1.01 | locus YAL021C, strain ccr4, active compounds read low 0.988 | locus YAL026C, strain drs2, active compounds read low 0.997 | locus YAL030W, strain snc1, active compounds read low 0.988 | locus YAL040C, strain CLN3, active compounds read low 0.983 | locus YBL061C, strain skt5, active compounds read low 0.986 | locus YBR009C, strain hhf1, active compounds read low 1.01 | locus YBR021W, strain FUR4, active compounds read low 1.02 | locus YBR023C, strain chs3, active compounds read low 0.98 | locus YBR171W, strain sec66, active compounds read low 0.958 | locus YBR229C, strain ROT2, active compounds read low 1.01 | locus YBR231C, strain swc5, active compounds read low 0.953 | locus YBR279W, strain paf1, active compounds read low 0.994 | locus YCL011C, strain gbp2, active compounds read low 0.989 | locus YCL016C, strain dcc1, active compounds read low 1.02 | locus YCL029C, strain bik1, active compounds read low 1.04 | locus YCL061C, strain MRC1 (second series), active compounds read low 0.999 | locus YCL061C, strain MRC1, active compounds read low 0.951 | locus YCL069W, strain vba3, active compounds read low 0.989 | locus YCR088W, strain abp1, active compounds read low 0.98 | locus YDL005C, strain med2, active compounds read low 0.988 | locus YDL035C, strain GPR1, active compounds read low 0.999 | locus YDL040C, strain nat1, active compounds read low 0.979 | locus YDL074C, strain BRE1, active compounds read low 1.05 | locus YDL101C, strain DUN1, active compounds read low 1.01 | locus YDL134C, strain PPH21, active compounds read low 1.01 | locus YDL185W, strain tfp1, active compounds read low 1.02 | locus YDL192W, strain arf1, active compounds read low 1.01 | locus YDR001C, strain nth1, active compounds read low 0.963 | locus YDR069C, strain doa4, active compounds read low 0.949 | locus YDR101C, strain arx1, active compounds read low 1.01 | locus YDR137W, strain rgp1, active compounds read low 0.97 | locus YDR150W, strain NUM1, active compounds read low 1.02 and 1 | locus YDR159W, strain sac3, active compounds read low 1.01 | locus YDR162C, strain NBP2, active compounds read low 1.01 | locus YDR195W, strain ref2 0.895 | locus YDR297W, strain sur2, active compounds read low 0.971 | locus YDR318W, strain mcm21, active compounds read low 1.02 | locus YDR334W, strain swr1, active compounds read low 0.949 | locus YDR335W, strain msn5, active compounds read low 0.972 | locus YDR363W, strain ESC2, active compounds read low 0.904 | locus YDR388W, active compounds read low 1.02 | locus YDR392W, strain spt3, active compounds read low 1.04 | locus YDR502C, strain sam2, active compounds read low 1.01 | locus YEL003W, strain gim4, active compounds read low 0.967 | locus YEL037C, strain rad23, active compounds read low 0.998 | locus YEL061C, strain CIN8 (second series), active compounds read low 0.974 | locus YEL061C, strain CIN8, active compounds read low 1.01 | locus YER002W, strain NOP16, active compounds read low 1 | locus YER015W, strain faa2, active compounds read low 0.999 | locus YER016W, strain bim1, active compounds read low 0.986 | locus YER110C, active compounds read low 1.02 | locus YER111C, strain swi4, active compounds read low 0.995 | locus YER155C, strain BEM2 (second series), active compounds read low 0.929 | locus YER155C, strain BEM2, active compounds read low 1 | locus YER167W, strain BCK2, active compounds read low 0.996 | locus YFR010W, strain ubp6, active compounds read low 0.964 | locus YGL078C, strain dbp3, active compounds read low 1.01 | locus YGL086W, strain mad1, active compounds read low 1 | locus YGL167C, strain pmr1, active compounds read low 0.961 | locus YGL173C, strain kem1, active compounds read low 0.97 | locus YGL227W, strain vid30, active compounds read low 0.986 | locus YGL240W, strain doc1, active compounds read low 0.945 | locus YGL248W, strain PDE1, active compounds read low 1 | locus YGL253W, strain hxk2, active compounds read low 1.01 | locus YGR078C, strain PAC10, active compounds read low 1.04 and 0.982 | locus YGR135W, strain pre9, active compounds read low 1.03 | locus YGR229C, strain SMI1, active compounds read low 1.02 | locus YGR252W, strain gcn5, active compounds read low 0.967 | locus YHR013C, strain ard1, active compounds read low 0.985 | locus YHR027C, strain rpn1, active compounds read low 0.979 | locus YHR030C, strain SLT2, active compounds read low 1.01 | locus YHR079C, strain IRE1 (second series), active compounds read low 1.02 | locus YHR094C, strain hxt1, active compounds read low 1.02 | locus YHR129C, strain ARP1, active compounds read low 1 | locus YHR142W, strain chs7, active compounds read low 1.02 | locus YHR200W, strain rpn10, active compounds read low 1.02 | locus YIL066C, strain RNR3, active compounds read low 1.02 | locus YIL073C, strain SPO22, active compounds read low 1.02 | locus YIL125W, strain kgd1, active compounds read low 1.01 | locus YIR030C, strain dcg1, active compounds read low 1.02 | locus YJL092W, strain hpr5, active compounds read low 0.976 | locus YJL095W, strain BCK1 (second series), active compounds read low 0.974 | locus YJL095W, strain BCK1, active compounds read low 1.04 | locus YJL115W, strain asf1, active compounds read low 0.971 | locus YJL129C, strain trk1, active compounds read low 0.979 | locus YJL134W, strain LCB3, active compounds read low 1.01 | locus YJL154C, strain vps35, active compounds read low 0.972 | locus YJL164C, strain tpk1, active compounds read low 1.03 | locus YJL166W, strain qcr8, active compounds read low 0.922 | locus YJL168C, strain set2, active compounds read low 1.02 | locus YJL187C, strain SWE1 (second series), active compounds read low 1.03
